According to ChEMBL document CHEMBL3988442, “University of Dundee, Small-Polar-MMV Screening Library” (2021):
For some assays here: Entries with a potency or affinity are not part of this list.

Columns and labels:
Set-up in all cases: scale not given: direction of the effect not stated beside the values
[1] = molecular target: Protein translocase subunit SecA (Escherichia coli (strain K12)) (UniProt P10408); assay: Assay to Identify E. coli SecA ATPase Inhibitors; assay type: functional; conditions: 30 µM
Sequence of Protein translocase subunit SecA (Escherichia coli (strain K12)) (P10408 whole entry): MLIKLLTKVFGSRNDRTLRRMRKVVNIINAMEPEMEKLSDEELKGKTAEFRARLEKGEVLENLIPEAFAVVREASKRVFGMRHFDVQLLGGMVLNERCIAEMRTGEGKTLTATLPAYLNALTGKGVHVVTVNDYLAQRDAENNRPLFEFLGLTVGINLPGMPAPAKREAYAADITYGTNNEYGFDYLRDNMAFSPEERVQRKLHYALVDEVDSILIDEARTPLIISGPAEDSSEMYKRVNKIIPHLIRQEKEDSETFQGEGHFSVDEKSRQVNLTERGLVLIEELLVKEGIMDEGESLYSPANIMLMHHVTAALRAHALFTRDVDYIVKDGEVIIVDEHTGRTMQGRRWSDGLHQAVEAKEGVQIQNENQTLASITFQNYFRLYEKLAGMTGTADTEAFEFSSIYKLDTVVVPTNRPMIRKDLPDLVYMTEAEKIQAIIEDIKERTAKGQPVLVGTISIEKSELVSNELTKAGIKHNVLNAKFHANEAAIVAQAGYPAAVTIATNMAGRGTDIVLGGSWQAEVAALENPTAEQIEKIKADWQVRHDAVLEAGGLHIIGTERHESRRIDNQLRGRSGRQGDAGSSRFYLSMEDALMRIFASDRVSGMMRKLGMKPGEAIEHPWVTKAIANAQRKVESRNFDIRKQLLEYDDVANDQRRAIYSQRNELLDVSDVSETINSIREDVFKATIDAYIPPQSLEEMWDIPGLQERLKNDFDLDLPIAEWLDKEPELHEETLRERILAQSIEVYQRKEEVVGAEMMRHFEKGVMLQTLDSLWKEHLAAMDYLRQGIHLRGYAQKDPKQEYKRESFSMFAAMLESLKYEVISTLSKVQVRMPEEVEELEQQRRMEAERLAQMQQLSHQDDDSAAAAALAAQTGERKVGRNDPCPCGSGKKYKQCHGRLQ

[2] = molecular target: T1, Ubiquitin-activating enzyme e1, putative (Leishmania donovani (strain BPK282A1)) (UniProt E9BSI1); assay: Leishmania donovani Ubiquitin Activating Enzyme (LdE1); assay type: functional; conditions: 30 µM
T1 sequence (whole entry): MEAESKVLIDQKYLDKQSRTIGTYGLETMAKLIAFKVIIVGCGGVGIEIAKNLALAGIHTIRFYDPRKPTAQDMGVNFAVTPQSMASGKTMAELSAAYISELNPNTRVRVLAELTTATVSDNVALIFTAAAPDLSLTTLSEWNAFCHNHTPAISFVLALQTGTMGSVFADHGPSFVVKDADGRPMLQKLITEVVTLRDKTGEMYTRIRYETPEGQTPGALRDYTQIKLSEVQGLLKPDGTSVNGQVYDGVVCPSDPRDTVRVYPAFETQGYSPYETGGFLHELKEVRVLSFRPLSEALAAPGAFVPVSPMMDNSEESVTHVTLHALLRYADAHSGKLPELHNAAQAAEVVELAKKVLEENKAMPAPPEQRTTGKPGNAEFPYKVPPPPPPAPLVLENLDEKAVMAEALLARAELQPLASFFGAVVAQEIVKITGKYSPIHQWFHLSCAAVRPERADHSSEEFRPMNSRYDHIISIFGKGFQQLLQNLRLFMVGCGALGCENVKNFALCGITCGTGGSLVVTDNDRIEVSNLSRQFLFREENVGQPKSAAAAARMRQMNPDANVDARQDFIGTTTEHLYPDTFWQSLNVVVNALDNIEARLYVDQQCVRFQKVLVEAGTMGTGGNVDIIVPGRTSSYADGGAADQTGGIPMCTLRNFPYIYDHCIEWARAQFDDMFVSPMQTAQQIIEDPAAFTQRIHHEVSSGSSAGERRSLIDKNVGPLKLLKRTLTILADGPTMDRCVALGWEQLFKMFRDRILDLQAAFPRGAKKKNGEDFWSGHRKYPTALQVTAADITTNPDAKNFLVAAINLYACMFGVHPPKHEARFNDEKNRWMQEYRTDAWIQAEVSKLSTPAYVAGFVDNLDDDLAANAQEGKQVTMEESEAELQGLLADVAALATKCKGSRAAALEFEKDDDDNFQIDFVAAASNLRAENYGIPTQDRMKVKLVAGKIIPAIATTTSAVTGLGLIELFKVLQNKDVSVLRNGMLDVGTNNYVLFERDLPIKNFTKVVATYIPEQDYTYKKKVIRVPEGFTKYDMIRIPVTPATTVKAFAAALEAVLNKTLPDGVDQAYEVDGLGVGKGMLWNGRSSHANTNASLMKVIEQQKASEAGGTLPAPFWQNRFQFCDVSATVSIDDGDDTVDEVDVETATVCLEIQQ

[3] = molecular target: AMP-activated protein kinase, AMPK (Homo sapiens) (UniProt P54646+O43741+P54619+Q9UGJ0+Q9Y478+Q13131+Q9UGI9); assay: AMP-dependent Kinase enzyme assay. An in vitro enzyme assay that detects ADP turnover that is directly proportional to AMPK activity. This uses naive AMPK that is activated during the assay with MK-8722; assay type: functional; conditions: 30 µM
[4] = molecular target: Sialic acid-binding Ig-like lectin 9 (Homo sapiens) (UniProt Q9Y336); assay: Hs-Siglec9 ALPHAscreen SOP 20170721; conditions: 10 µM
Sequence of Sialic acid-binding Ig-like lectin 9 (Homo sapiens) (Q9Y336 whole entry): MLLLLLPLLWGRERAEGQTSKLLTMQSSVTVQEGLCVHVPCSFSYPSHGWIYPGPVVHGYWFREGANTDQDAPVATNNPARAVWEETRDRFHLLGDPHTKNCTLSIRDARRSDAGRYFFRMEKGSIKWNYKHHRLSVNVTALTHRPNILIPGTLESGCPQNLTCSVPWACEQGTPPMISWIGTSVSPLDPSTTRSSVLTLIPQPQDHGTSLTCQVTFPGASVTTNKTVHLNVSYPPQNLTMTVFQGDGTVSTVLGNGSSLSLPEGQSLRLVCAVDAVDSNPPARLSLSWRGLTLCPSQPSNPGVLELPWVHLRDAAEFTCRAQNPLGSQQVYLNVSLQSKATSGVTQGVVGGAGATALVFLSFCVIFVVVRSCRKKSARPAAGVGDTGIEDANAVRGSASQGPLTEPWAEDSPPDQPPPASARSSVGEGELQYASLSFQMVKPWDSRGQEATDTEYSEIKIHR

Trypanosoma cruzi = assay: Trypanosoma cruzi phosphomannomutase and mannose-1-phosphate guanylyltransferase assay; assay type: functional; conditions: 10 µM
[5] = molecular target: T2, Arginase-2, mitochondrial (Homo sapiens) (UniProt P78540); assay: in vitro enzyme assay to detect the production of urea directly proportional to the activity of Arginase II; assay type: functional; conditions: 33.3 µM; further: in the data most compounds retested in dose-response had high values
T2 sequence (whole entry): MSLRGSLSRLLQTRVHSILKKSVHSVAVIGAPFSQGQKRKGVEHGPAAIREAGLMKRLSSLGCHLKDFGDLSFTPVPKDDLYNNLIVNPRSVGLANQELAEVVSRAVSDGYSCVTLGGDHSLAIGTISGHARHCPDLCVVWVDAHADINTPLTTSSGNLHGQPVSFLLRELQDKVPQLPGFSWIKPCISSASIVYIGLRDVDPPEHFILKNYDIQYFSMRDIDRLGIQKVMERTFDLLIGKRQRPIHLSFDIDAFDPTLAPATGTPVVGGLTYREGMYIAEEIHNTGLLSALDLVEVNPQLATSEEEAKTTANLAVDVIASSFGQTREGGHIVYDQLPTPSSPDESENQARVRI

[6] = molecular target: T3, Proteasome subunit beta (Trypanosoma cruzi) (UniProt O96673); assay: Trypanosoma cruzi proteasome chymotrypsin-like activity (TcProtChymo) assay.; further: in the data most compounds retested in dose-response had high values; assay type: functional; conditions: 9.37 µM
T3 sequence (whole entry): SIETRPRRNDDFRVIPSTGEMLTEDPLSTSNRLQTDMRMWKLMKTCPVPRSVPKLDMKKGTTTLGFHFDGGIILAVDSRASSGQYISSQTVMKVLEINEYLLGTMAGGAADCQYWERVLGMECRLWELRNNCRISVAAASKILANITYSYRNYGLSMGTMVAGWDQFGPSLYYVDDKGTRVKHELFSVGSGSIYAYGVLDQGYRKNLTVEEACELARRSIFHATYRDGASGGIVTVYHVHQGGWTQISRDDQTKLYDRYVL

Homo sapiens = organism: Homo sapiens; assay: To identify inhibition of the IFN signalling (Jak-Stat) pathway via expression of an eGFP reporter gene under the control of an IFN-stimulated response element (ISRE) containing MxA promoter.; assay type: functional; conditions: 30 µM
[7] = molecular target: T4, Tyrosyl-tRNA synthetase, putative (Trypanosoma cruzi (strain CL Brener)) (UniProt Q4DSP6); assay: Trypanosoma cruzi tyrosyl tRNA synthetase (TcYRS) _High Tyrosine SOP; assay type: functional; conditions: 30 µM; further: in the data most compounds retested in dose-response had high values
T4 sequence (whole entry): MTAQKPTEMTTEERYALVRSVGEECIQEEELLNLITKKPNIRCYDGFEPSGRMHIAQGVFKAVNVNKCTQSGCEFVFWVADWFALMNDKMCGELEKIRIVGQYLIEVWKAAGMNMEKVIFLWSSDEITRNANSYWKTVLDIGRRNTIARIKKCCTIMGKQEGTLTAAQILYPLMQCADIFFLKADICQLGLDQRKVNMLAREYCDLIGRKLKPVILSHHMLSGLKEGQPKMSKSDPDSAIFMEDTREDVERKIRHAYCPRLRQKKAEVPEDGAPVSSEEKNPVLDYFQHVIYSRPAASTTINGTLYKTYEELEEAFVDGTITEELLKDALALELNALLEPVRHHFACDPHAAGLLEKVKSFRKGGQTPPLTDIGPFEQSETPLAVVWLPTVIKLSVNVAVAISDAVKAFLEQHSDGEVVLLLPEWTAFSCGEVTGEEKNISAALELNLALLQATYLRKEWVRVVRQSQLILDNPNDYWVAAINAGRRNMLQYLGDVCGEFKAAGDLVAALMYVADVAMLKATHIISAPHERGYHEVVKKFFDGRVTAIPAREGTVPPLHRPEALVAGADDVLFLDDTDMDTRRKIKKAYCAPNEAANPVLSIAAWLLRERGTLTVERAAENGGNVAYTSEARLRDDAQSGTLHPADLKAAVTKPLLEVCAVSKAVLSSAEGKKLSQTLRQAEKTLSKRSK

[8] = molecular target: T4, Tyrosyl-tRNA synthetase, putative (Trypanosoma cruzi (strain CL Brener)); assay: Trypanosoma cruzi tyrosyl tRNA synthetase (TcYRS) SOP; assay type: functional; conditions: 30 µM
[9] = molecular target: Chromo domain-containing protein 1 (Saccharomyces cerevisiae (strain ATCC 204508 / S288c) (Baker's yeast)) (UniProt P32657); assay: ScCHD-1 Enzyme Inhibition Assay; assay type: functional; conditions: 30 µM; further: in the data most compounds retested in dose-response had high values
Sequence of Chromo domain-containing protein 1 (Saccharomyces cerevisiae (strain ATCC 204508 / S288c) (Baker's yeast)) (P32657 whole entry, the tested form may be a part): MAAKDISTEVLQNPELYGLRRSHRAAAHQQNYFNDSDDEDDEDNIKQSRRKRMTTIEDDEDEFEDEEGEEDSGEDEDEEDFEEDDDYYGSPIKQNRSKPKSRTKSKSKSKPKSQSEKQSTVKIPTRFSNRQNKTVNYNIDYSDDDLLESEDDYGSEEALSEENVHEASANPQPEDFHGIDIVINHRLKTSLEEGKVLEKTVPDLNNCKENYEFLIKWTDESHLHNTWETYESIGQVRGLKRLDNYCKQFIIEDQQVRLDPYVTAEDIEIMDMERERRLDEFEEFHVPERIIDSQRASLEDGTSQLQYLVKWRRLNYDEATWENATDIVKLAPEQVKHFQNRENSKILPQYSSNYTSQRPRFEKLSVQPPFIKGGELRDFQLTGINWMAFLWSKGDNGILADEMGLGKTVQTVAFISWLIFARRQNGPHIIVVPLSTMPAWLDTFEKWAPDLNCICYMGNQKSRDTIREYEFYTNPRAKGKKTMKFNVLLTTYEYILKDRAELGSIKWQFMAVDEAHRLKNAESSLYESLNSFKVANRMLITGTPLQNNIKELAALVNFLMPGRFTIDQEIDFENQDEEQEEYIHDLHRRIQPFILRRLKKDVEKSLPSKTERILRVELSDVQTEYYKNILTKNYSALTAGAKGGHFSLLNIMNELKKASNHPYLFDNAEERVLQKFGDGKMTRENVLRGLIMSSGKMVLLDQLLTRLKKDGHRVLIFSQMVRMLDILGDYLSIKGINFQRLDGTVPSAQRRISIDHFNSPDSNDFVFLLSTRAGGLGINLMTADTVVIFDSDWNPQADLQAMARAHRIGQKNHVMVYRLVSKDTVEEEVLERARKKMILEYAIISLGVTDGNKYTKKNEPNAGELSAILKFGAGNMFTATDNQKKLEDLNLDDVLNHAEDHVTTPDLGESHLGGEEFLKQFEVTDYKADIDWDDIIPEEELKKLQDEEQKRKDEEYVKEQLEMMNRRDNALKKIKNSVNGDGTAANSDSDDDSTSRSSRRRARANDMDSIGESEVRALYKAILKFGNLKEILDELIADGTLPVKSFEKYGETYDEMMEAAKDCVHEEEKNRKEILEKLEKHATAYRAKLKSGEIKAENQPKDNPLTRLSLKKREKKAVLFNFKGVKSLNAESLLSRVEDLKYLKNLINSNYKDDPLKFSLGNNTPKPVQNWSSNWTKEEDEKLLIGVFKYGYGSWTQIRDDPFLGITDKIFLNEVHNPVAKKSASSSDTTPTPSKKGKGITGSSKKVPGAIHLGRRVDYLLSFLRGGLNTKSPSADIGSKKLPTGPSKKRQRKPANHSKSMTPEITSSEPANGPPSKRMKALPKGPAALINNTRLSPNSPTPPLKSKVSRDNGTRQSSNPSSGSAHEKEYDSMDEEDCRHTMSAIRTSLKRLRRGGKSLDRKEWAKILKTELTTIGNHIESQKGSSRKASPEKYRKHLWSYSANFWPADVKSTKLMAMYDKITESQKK

| SMILES | Percent Effect [1] [%] | Percent Effect [2] [%] | Percent Effect [3] [%] | Percent Effect [4] [%] | Percent Effect (Trypanosoma cruzi) [%] | Percent Effect [5] [%] | Percent Effect [6] [%] | Percent Effect (Homo sapiens) [%] | Percent Effect [7] [%] | Percent Effect [8] [%] | Percent Effect [9] [%] |
| --- | --- | --- | --- | --- | --- | --- | --- | --- | --- | --- | --- |
| COc1cccc(CNc2c(C)cnc3c2c(=O)n(C)c(=O)n3C)c1 | -2.5 | 16.4 | -3.93 | -14.8 | 2.35 | 0.909 | 15.4 | 21.6 | 3.23 | 20 | -6.85 |
| O=C(c1ccc(O)cc1)N1CCN(C(=O)c2ccc3c(c2)COC3)CC1 | -4.15 | 10.1 | -4.98 | 13.3 | -1.98 | -2.66 | 4.01 | -19.9 | 4.43 | 8.86 | -6.29 |
| COc1c(CNCc2ccnc(N3CCCC3)c2)c(C)nn1C | -5.03 | 3.8 | -1.28 | 2.4 | 0.103 | -0.215 | -4.12 | 7.98 | 7.29 | 15.2 | -7.79 |
| COCCN1C(=O)CC(N2CCN(c3ccc(F)cc3)CC2)C1=O (stereo unspecified) | 0.82 | 10.5 | 2.05 | -7.33 | -0.0974 | -1.18 | 10.3 | 14.5 | -3.19 | 5.2 | -4.78 |
| Cc1nc(C)n(CC2CCCN(Cc3ccc(C(N)=O)cc3)C2)n1 (stereo unspecified) | -2.97 | 5.2 | 2.61 | -0.0393 | -0.294 | -3.58 | 5.58 | 5.79 | 4.76 | 11.8 | -14.8 |
| O=C(NCCN1CCCCC1)c1scnc1Cl | -0.516 | 15.8 | 7.25 | -5.01 | -5.7 | 3.24 | 13.6 | 3.91 | 9.36 | 16.1 | -5.64 |
| Cc1cc(C)n(CC2CCCN2C(=O)c2ccc3[nH]nnc3c2)n1 (stereo unspecified) | -4.12 | 5.48 | 5.75 | 0.134 | -2.35 | 5.46 | 14.4 | 4.89 | 1.07 | 10 | -3.11 |
| CC(C)(C)c1nc(CN(Cc2cccs2)C2CCS(=O)(=O)C2)no1 (stereo unspecified) | -1.36 | 21.1 | -5.34 | -2 | 4.76 | 1.44 | 5.67 | 26.2 | 6.4 | 25.9 | -8.43 |
| O=C(NC1COC2(CCN(Cc3ccccn3)CC2)C1)c1ccccn1 (stereo unspecified) | -2.18 | 23.4 | -0.85 | -5.11 | 0.888 | 8.39 | 16.7 | 10.3 | 10.6 | 16.7 | 31.1 |
| CN(CCC(F)(F)F)C(=O)[C@H]1CSCN1C(=O)OC(C)(C)C | -4.76 | 0 | 3.13 | 1.23 | 8.03 | 0 | 1.77 | -11.9 | 1.07 | 2.5 | -1.07 |
| Cc1nc(CCC(=O)NC2CCC2)cc(C2CCNCC2)n1 | -4.77 | 26.7 | -4.67 | -2.25 | 6.1 | -4.43 | 4.67 | 3.41 | 4.25 | 19.2 | -7.72 |
| O=C(NC1CC(=O)N(Cc2cccc(F)c2)C1)c1ccncc1 (stereo unspecified) | -2.44 | -8.11 | 4.25 | -3.94 | -1.93 | -0.476 | 10.7 | 1.72 | 1.59 | 4.88 | 0.971 |
| CN(C)C(=O)N1CCN(C(=O)C(c2ccccc2F)N(C)C)CC1 (stereo unspecified) | -3.25 | 9.72 | -8.74 | 14.1 | 6.71 | 7.06 | 14 | -4.8 | 4.21 | 7.69 | -9.49 |
| CC(C(=O)NCCN1CCCCCC1)n1cncn1 (stereo unspecified) | -5.19 | 13.2 | -5.03 | 2.07 | 4.76 | 1.8 | 3.98 | -5.88 | 4.43 | 13.6 | -5.88 |
| O=C1CC(c2ccncc2)C2(CCN(C(=O)c3ccc[nH]3)CC2)N1 (stereo unspecified) | -2.27 | 18.9 | -1.68 | -16.4 | 4.01 | -5.41 | 8.86 | 14.6 | 3.24 | 15.4 | -0.00396 |
| CNC(=O)COc1ccc(CNCc2ccc(F)cc2F)cc1 | -3.24 | 6.94 | 7.47 | -14.2 | -5.93 | -1.32 | 18.6 | 6.07 | 4.21 | 5.13 | -3.63 |
